FMDV antiviral – High Throughput Screening for Foot and Mouth Disease Virus Antivirals | FMDV antiviral cell-based qHTS | Potency, µM (top dose mostly 57.9 µM), inactives show at the top dose activity change, negative = inhibition, hits mostly inhibitors | 410,000 tested, 1.2% active | AID 1159524, 2015; calls by dose curve; tested in HEK293T cells; also: read-out not given here; potency is read from the fitted curve at half-maximal effect; nearly all actives have a fitted effect of over 45% in size
HCMV inh – qHTS Assay for inhibitors of the human cytomegalovirus (HCMV). HFF cells, HCMV-luciferase reporter, 72 h; active compounds read low. activity change, negative = inhibition, % at 57.5 µM. 410,000 tested, 4.5% active; in the data active = activity change below about -60%; inconclusive = no clear call, values can overlap the other calls; inactive = above about -39%
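Two compound doses tested in HFFs infected with HCMV-luciferase, MOI 1 PFU/cell, 72 h at 37C. Lysate luminescence read with OneGlo; data normalized against buffer-only and 10uM Salinomycin inhibitor controls.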
VACV Venus inh – qHTS for Stage-Specific Inhibitors of Vaccinia Orthopoxvirus: Venus Reporter Primary qHTS | Vaccinia virus Venus reporter expression, fluorescence | Potency, µM (top dose mostly 36.5 µM), without a hit: top-dose activity change, negative = inhibition, hits mostly inhibitors | 330,000 tested, 0.46% active; calls by dose curve; tested in A549 cells; also: potency is read from the fitted curve at half-maximal effect; nearly all actives have a fitted effect of over 30% in size
Vaccinia mCherry – qHTS for Stage-Specific Inhibitors of Vaccinia Orthopoxvirus: mCherry Reporter Primary qHTS. Vaccinia virus mCherry reporter infection, fluorescence. Potency, µM (top dose mostly 36.5 µM), without a hit: at the top dose activity change, negative = inhibition, hits mostly inhibitors. 310,000 tested, 0.63% active; calls by dose curve; tested in A549 cells; also: potency is read from the fitted curve at half-maximal effect; nearly all actives have a fitted effect of over 35% in size
HCV inh – qHTS Assay for Inhibitors of Hepatitis C Virus (HCV); Huh7.5.1 HCVcc-Cre infection, luciferase reporter, 44 h; Potency, µM (doses to about 41.8 µM), for the others: at the highest dose activity change, negative = inhibition, usual class: inhibitors; 340,000 tested, 3.4% active; AID 651820, 2012; active = well fitted inhibition curve with a large enough effect; inconclusive = small, poorly fitted or top-dose-only effect, or another doubt; inactive = no such curve, though single readings can be large or run the other way; also: potency is read from the fitted curve at half-maximal effect
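Luciferase read-out (15 sec integration) after a 15 min room-temperature substrate step quantifies HCVcc-Cre infection. Cells, 1,000 per well, had compound added 4 h post-plating, then virus at ~0.5 moi, and were cultured 44 h.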
Starred values were filed as active, the others as inactive; i = inactive; ? = inconclusive; / = no result shown; + = active, no number; [ ] = remark or other dose. Sampled rows, rich in hits. Any-hit rate of the full collection: about 7.3%. % is scaled to controls: 0 for no effect and ±100 for the full control effect.

SMILES	FMDV antiviral	HCMV inh	VACV Venus inh	Vaccinia mCherry	HCV inh
CC(C)C[C@H](NS(=O)(=O)c1ccc(F)cc1F)C(=O)N1CCC[C@H]1C(=O)NCc1ccccc1	/	-3	/	/	/
CCC(=O)Nc1ccc(N/C(N)=N/c2nc(C)cc(C)n2)cc1	-11%	15	/	/	?
C=CCN(c1ccccc1)S(=O)(=O)c1cccc(C(=O)Nc2nc3ccccc3[nH]2)c1	22µM*	-8	-23%	-6%	-26%
Cc1cc(Cc2cc(C)c(O)c(CO)c2)cc(CO)c1O	-27%	8	-26%	5.6µM*	-1%
Cc1cc(C)c2c(=O)cc(C(=O)NCc3ccc(S(N)(=O)=O)cc3)oc2c1	-6%	-13	-2%	3%	/
CCOc1ccc(CCNC(=O)c2cc(-c3ccccc3)c(N3CCOCC3)s2)cc1OCC	?	-32	/	/	?
Cc1ccccc1Nc1c(-c2ccc(Cl)cc2)nc2c(C)cccn12	-11%	0	-20%	-24%	/
Cc1ccc(NC(=O)c2cc(C(=O)c3cc(Cl)ccc3O)cn(-c3ccc(C)cc3)c2=O)cc1	0%	-70*	?	-1%	?
Cc1oc(-c2ccc(C(=O)NCc3ccccc3)cc2)nc1CS(=O)(=O)c1ccccc1	?	0	-29%	-27%	/
O=C(O)c1ccc(/C=N\Nc2ccc(S(=O)(=O)N3CCOCC3)cc2[N+](=O)[O-])cc1	4%	-1	/	/	7%
CN(C)CCNc1ncnc2c1sc1nc(N3CCOCC3)c3c(c12)CC(C)(C)SC3	?	?	/	/	10µM*
COc1ccccc1/C=C/c1ccc2ccccc2n1	/	/	-18%	11%	/
O=S1(=O)C=C(Sc2nc3ccccc3s2)c2ccccc21	5µM*	/	?	14µM*	5µM*
COc1cc(Cl)c(NS(=O)(=O)c2ccc(-c3cnc(C4CC4)o3)cc2)c(OC)c1	?	-76*	?	?	/
COc1cc2c(cc1OC)C(COc1ccccc1OC)N(C(=O)c1ccccc1OC)CC2 (stereo unspecified)	0%	-106*	3%	-2%	/
O=C(CN1CCN(Cc2ccccc2)CC1)N/N=C/c1ccco1	-19%	68	/	/	-9%
O=C(c1cc(N2C(=O)C3C4CCC(C4)C3C2=O)ccc1Cl)N1CCN(c2ccc(F)cc2)CC1 (stereo unspecified)	32µM*	21	-22%	-4%	?
O=C(C1=C[C@H](c2ccc(Br)cc2)C[C@H](OCc2ccc(CO)cc2)O1)N1CCN(Cc2ccc3c(c2)OCO3)CC1	0%	?	?	?	?
COc1ccc(/C=C/c2c([N+](=O)[O-])c(=O)n(C)c(=O)n2C)cc1O	?	-103*	/	/	-14%
CCOC(=O)C1=C(NC(=S)NC(=O)c2ccccc2)c2ccccc2CC1C(C)C (stereo unspecified)	0%	-77*	-9%	?	?
Cc1cccn2c(=O)c(C(=O)NCCc3ccc(S(N)(=O)=O)cc3)c(O)nc12	-27%	12	-8%	-16%	/
CC(C)Cc1nc2cc(NS(=O)(=O)N(C)C)cc(C(=O)N3CCc4sccc4C3)c2n1C	36%	/	-7%	0%	/
COc1ccc(NC(=O)C2(c3cccs3)CCOCC2)cc1Cl	-26%	16	3%	-4%	/
CCOc1ccc(CCNC(=O)C2CC(=O)N(CCc3ccccc3)C2)cc1OCC (stereo unspecified)	7%	-72*	-12%	-14%	-26%
COc1cc(/C=C2/CC/C(=C/c3ccc(O)c(OC)c3)C2=O)ccc1O	-4%	0	170%	-15%	13µM*
SMILES	FMDV antiviral	HCMV inh	VACV Venus inh	Vaccinia mCherry	HCV inh
COC(=O)c1cc2c(c3c4ccccc4n(S(=O)(=O)c4ccccc4)c13)C(=O)N(Cc1ccc(N(C)C)cc1)C2	/	-14	/	/	/
CCNCc1cc(Br)c(OCC(=O)Nc2ccccc2)c(OC)c1	-19%	-16	/	/	10µM*
CC(=O)N1CCN(C(=S)Nc2ccc(SC(F)F)cc2)CC1	81%	-76*	1%	-4%	29%
CC1(C)OC(=O)C(=NNc2ccc(C(=O)O)cc2)C(=O)O1	-11%	-90*	-7%	-1%	24%
Cc1ccc2nc(CN3CCN(S(=O)(=O)c4ccc(F)cc4)CC3)oc2c1	0%	-25	5%	-8%	/
CCc1cccc(NC(=O)CN2Cc3ccccc3C2=O)c1	-5%	-1	-7%	-14%	/
COc1ccc(OCC(=O)Nc2cc(-c3nc4ccccc4o3)ccc2Cl)cc1	52%	85	-5%	-16%	/
Cc1nn(C(C)C(=O)NCc2ccco2)c(C)c1[N+](=O)[O-] (stereo unspecified)	-20%	-22	/	/	10%
CCCSc1ccc(C(=O)Nc2ccc(F)cc2F)cn1	18%	-62*	-26%	i	-13%
CC(=O)Nc1ccc(S(=O)(=O)Nc2cccc(-c3ccc(N4CCC(C)CC4)nn3)c2)cc1	?	47	-26%	-26%	/
O=C(Nc1ccc(Br)cc1)C1CCCN1S(=O)(=O)c1ccc(F)cc1 (stereo unspecified)	-14%	?	-17%	-17%	/
CC(C)c1ccc(CCNC(=O)c2ccc([N+](=O)[O-])cc2)cc1	-19%	0	-24%	-28%	11µM*
CCN(CC)S(=O)(=O)c1ccc2[nH]cc(C(=O)NCCCN3CCCCC3C)c(=O)c2c1 (stereo unspecified)	/	-73*	-7%	-1%	-4%
COc1ccc(/C=C2\Sc3ccc(C(=O)NCCN4CCCCCC4)cc3N(C)C2=O)cc1	-10%	-32	/	/	?
CCn1cc(C(=O)N[C@@H](CCSC)C(=O)NCCN2CCOCC2)c(=O)c2cc3c(cc21)OCO3	13%	+	/	/	12%
CCOC(=O)c1c(C)[nH]c(C(=O)C(C)Sc2ccc(Cl)cc2)c1C (stereo unspecified)	21%	75	7.1µM*	-12%[1.46 µM]	?
Cc1ccc(NCc2cccn2-c2nnc(N3CCC(C(=O)NCCc4ccc(Cl)cc4)CC3)s2)cc1	0%	?	?	?	/
O=C(Nc1ccc(Cl)c(Cl)c1)c1cccc(S(=O)(=O)NCc2cccnc2)c1	?	-95*	?	28µM*	14µM*
Oc1ccc(C[C@@H]2CNCCN2CC2CCCCC2)cc1	-12%	?	-19%	-19%	-9%
CCc1ccc(NS(=O)(=O)c2ccc(OC)c3ncccc23)cc1	17%	-20	-9%	-17%	-3%
Cc1c(C(=N)C(C#N)C#N)c(=N)oc2c1ccc1ccccc12	-4%	-75*	?	-17%	-22%
CCCOc1ccc(C(=O)C(CN2CCOCC2)c2ccccc2)cc1 (stereo unspecified)	14µM*	-104*	?	?	?

Screening results deposited in PubChem by National Center for Advancing Translational Sciences (NCATS).
